CCHF vOTU inh-1: blocks the CCHF virus ovarian tumor domain protease; CCHFV vOTU protease, Pep-AMC fluorescence; inhibition, % at 11.5 µM; hit rate 0.55% among 370,000; AID 651958
ugtP null kill: growth inhibition of S. aureus ugtP deletion strain; hit rate 0.54% among 330,000; AID 1259309; S. aureus RN4220 ugtP deletion, OD600 growth, 16 h; growth inhibition, % (test concentration not listed); in the data active means growth inhibition above about 68%
BJeLR viability: BJeLR cell viability loss; BJeLR (HRASV12) viability, CellTiter-Glo ATP luminescence, 48 h; inhibition, % (concentration not given with the values); hit rate 0.17% among 300,000; AID 1554; in the data active means inhibition above about 50%; inconclusive means no clear call, values can overlap the other calls
PfHsp40 rescue: compounds rescuing yeast from Plasmodium falciparum HSP40 toxicity | growth rescue, % at 12.5 µM | hit rate 0.68% among 340,000 | S. cerevisiae expressing PfHsp40, growth rescue, ATP luminescence | AID 504582; in the data active means growth rescue above about 28%, passing the limit was not always enough; inconclusive means no clear call, values can overlap the other calls;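 further: yeast W303a lacking pdr1 and pdr3 grown in galactose medium; growth measured after three days at 30 °C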
Sa RN4220 lethal: S. aureus RN4220 growth inhibition; inhibition, % (test concentration not listed); hit rate 0.33% among 330,000; OD600, 16 h; in the data active means inhibition above about 85%
CCHF vOTU inh-2: confirmation of CCHF virus vOTU protease inhibitors | shares compounds with CCHF vOTU inh-1 | Recombinant CCHFV vOTU, Pep-AMC fluorescence | inhibition, % at 11.5 µM | hit rate 17% among 1,900 | AID 686976
Large screens that a line does not name were inactive (follow-up assays come after a bar, where shown). Sampled rows, rich in hits. Any-hit rate of the full collection: about 1.6%. Unless noted, no stated cut-off is given here; in the data, active means inhibition above about 30%; inactive means the rest.

CC(/C=C/c1ccco1)=NNC(=O)CNc1ccc2ccccc2c1	none (no result: CCHF vOTU inh-1, BJeLR viability, PfHsp40 rescue)
COC(=O)C1=C(c2cccc(C#N)c2)CC2CCC1N2C(=O)NCCNC(C)=O (stereo not drawn)	none (no result: CCHF vOTU inh-1, BJeLR viability, PfHsp40 rescue)
CC(C)(C)OC(=O)[C@H](Cc1ccccc1)NC(=O)c1[nH]cnc1C(=O)Nc1ccc(Cl)cc1	CCHF vOTU inh-1 31 (no result: ugtP null kill, Sa RN4220 lethal) | CCHF vOTU inh-2 inactive
O=C(COC(=O)c1ccc([N+](=O)[O-])s1)Nc1ccccc1	CCHF vOTU inh-1 61 | CCHF vOTU inh-2 75
COc1ccc(N2Cc3ccccc3C2=NC(=O)Nc2ccccc2)cc1	none (no result: CCHF vOTU inh-1, BJeLR viability, PfHsp40 rescue)
c1ccc(-c2nc3ccccc3o2)nc1	none
COc1ccc2nc3cccc(OC)c3nc2c1	none
CCC1(CC)NC(=O)N(CC(=O)OC(C)C(=O)Nc2cc([N+](=O)[O-])ccc2OC)C1=O (stereo not drawn)	CCHF vOTU inh-1 30 | CCHF vOTU inh-2 inactive
O=[N+]([O-])c1ccc(NN=Cc2ccccc2O)nc1	none (no result: BJeLR viability)
Cc1ccc(Oc2ncccc2C=NO)cc1	none (no result: CCHF vOTU inh-1, BJeLR viability, PfHsp40 rescue)
CC(C)C[C@H](NC(=O)c1[nH]cnc1C(=O)N[C@@H](C)C(=O)OCc1ccccc1)C(=O)OC(C)(C)C	CCHF vOTU inh-1 30 (no result: ugtP null kill, Sa RN4220 lethal) | CCHF vOTU inh-2 inactive
COc1ccc2nc(-c3ccco3)c(-c3ccco3)nc2c1	CCHF vOTU inh-1 63 | CCHF vOTU inh-2 inactive
O=C(COC(=O)c1ccc([N+](=O)[O-])s1)Nc1ccc(F)cc1	CCHF vOTU inh-1 82 (no result: BJeLR viability) | CCHF vOTU inh-2 72
O=C(OCc1nnc(-c2ccccc2)o1)c1ccc([N+](=O)[O-])s1	CCHF vOTU inh-1 77, PfHsp40 rescue inconclusive (no result: BJeLR viability) | CCHF vOTU inh-2 86
Cc1cc(C)c(Nc2cc(S(=O)(=O)O)c(N)c3c2C(=O)c2ccccc2C3=O)c(C)c1	CCHF vOTU inh-1 47, PfHsp40 rescue 71 (no result: BJeLR viability) | CCHF vOTU inh-2 inactive
COc1cc(C(=O)O[C@H]2CC(C)=CC[C@@]3(C)CC[C@@](O)(C(C)C)[C@H]23)ccc1O	CCHF vOTU inh-1 38 | CCHF vOTU inh-2 inactive
CC(=O)OC1C=COC(C)C1OC(C)=O (stereo not drawn)	none (no result: CCHF vOTU inh-1, BJeLR viability, PfHsp40 rescue)
Cc1ccc(C(=O)OCc2nnc(-c3ccccc3)o2)s1	none
CCOc1cccc(-c2c(C(=O)NN=Cc3cccs3)nnn2-c2nonc2N)c1	none (no result: CCHF vOTU inh-1, BJeLR viability, PfHsp40 rescue)
c1coc(-c2nc(-c3ccco3)c(-c3ccco3)nc2-c2ccco2)c1	CCHF vOTU inh-1 35 | CCHF vOTU inh-2 inactive
O=C(CON=Cc1ccc(OC(F)F)cc1)NC1CCCC1	none (no result: CCHF vOTU inh-1, BJeLR viability, PfHsp40 rescue)
Cc1cc(NC(=O)CSCC(=O)N2CCN(c3cccc(C(F)(F)F)c3)CC2)no1	none (no result: PfHsp40 rescue)
CS(=O)(=O)NNC(=O)Cn1nnc(-c2cc(C(F)(F)F)cc(C(F)(F)F)c2)n1	none (no result: PfHsp40 rescue)
CC(Cn1nnc([N+](=O)[O-])n1)=NNC(=O)c1ccncc1	none (no result: CCHF vOTU inh-1, BJeLR viability, PfHsp40 rescue)
COc1cc(CNCc2ccccc2)c(Br)cc1OC1CCCC1	CCHF vOTU inh-1 31 | CCHF vOTU inh-2 inactive
CC(C)(C)OC[C@H](NC(=O)c1[nH]cnc1C(=O)Nc1ccccc1F)C(=O)OC(C)(C)C	CCHF vOTU inh-1 35 (no result: ugtP null kill, BJeLR viability, PfHsp40 rescue, Sa RN4220 lethal) | CCHF vOTU inh-2 inactive
NCCCCC1NC(=O)C(CCC(=O)O)NC(=O)c2cc([N+](=O)[O-])cc(I)c2NCCC(C(N)=O)NC1=O (stereo not drawn)	none (no result: CCHF vOTU inh-1, BJeLR viability, PfHsp40 rescue)
Cc1cc(C(=O)NN=Cc2cccc([N+](=O)[O-])c2O)n[nH]1	none (no result: CCHF vOTU inh-1, BJeLR viability, PfHsp40 rescue)
CCOc1ccccc1NC(=O)CC1Nc2ccccc2NC1=O (stereo not drawn)	none
CC(C)(C)OC(=O)N1CCCC(C(=O)Nc2cccc(C(=O)NCCCc3ccccc3)c2)C1 (stereo not drawn)	CCHF vOTU inh-1 31 (no result: ugtP null kill, BJeLR viability, Sa RN4220 lethal) | CCHF vOTU inh-2 inactive
CCc1ccc(/C=c2\s/c(=C\C(=O)C(C)(C)C)[nH]c2=O)cc1	CCHF vOTU inh-1 36 (no result: ugtP null kill, Sa RN4220 lethal) | CCHF vOTU inh-2 inactive
O=C(COC(=O)c1ccc([N+](=O)[O-])s1)Nc1cccc(S(=O)(=O)NC2=NCCCCC2)c1	CCHF vOTU inh-1 58 | CCHF vOTU inh-2 35
COc1cc(CCCN2C(N)=NCC2c2ccccc2)cc(OC)c1OC (stereo not drawn)	none (no result: CCHF vOTU inh-1, BJeLR viability, PfHsp40 rescue)
O=C(Cn1nnc(-c2cccc(C(F)(F)F)c2)n1)NNS(=O)(=O)c1cccc(C(F)(F)F)c1	CCHF vOTU inh-1 32 | CCHF vOTU inh-2 inactive
Cc1ccc(C(C)NC(=S)NCc2ccc(F)cc2)cc1C (stereo not drawn)	none

Assay outcomes (PubChem)
